Source: PubChem BioAssay AID651965 (National Center for Advancing Translational Sciences (NCATS), 2013)
In all, about 340,000 compounds went through this assay and about 6,400 (1.9%) were called active. Inconclusive results (about 4%) are left out. What follows is part of a selection rich in actives, with near analogues and random picks from the rest. A number with no mark means an inactive call. The call rests on the fitted dose curve; in most records, active means well fitted falling curve with a large enough effect; inconclusive means small, poorly fitted or top-dose-only effect; inactive means no such curve, though single readings can be large or run the other way.

target: ATP-dependent Clp protease proteolytic subunit (Bacillus subtilis (strain 168)) (UniProt P80244); test: qHTS Assay for Activators of ClpP; further: the source files actives as falling curves though it sought activators and does not explain the sign; nearly all actives have a fitted effect of over 65% in size; conditions: purified B. subtilis ClpP, FRET peptide cleavage, 20 min; series mostly up to 57.5 µM; activity change, negative = active: at the top concentration
In short: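 FRET quenching reversal measured ClpP activation: 10 microg/mL B. subtilis ClpP at pH 8 with the FRET-FV decapeptide, read at 430 nm after 320 nm excitation. The 20-min minus 0-min signal was scaled between DMSO/no-enzyme wells and ADEP (5.8 microM final).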
Potency means the concentration at half of the fitted maximal effect.

Chain of ATP-dependent Clp protease proteolytic subunit (Bacillus subtilis (strain 168)) (P80244 whole entry, looked up): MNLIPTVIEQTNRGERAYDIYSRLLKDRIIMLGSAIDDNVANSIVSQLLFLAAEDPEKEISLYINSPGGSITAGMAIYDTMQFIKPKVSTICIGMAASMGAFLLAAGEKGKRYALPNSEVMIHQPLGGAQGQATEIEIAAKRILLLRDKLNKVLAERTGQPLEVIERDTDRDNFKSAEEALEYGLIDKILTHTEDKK

Row | SMILES | activity change, negative = active | Potency
1 | O=C(NCc1ccc(Cl)cc1)c1cc(=O)nc2sc(-c3ccccc3)nn12 | -10.5% | 
2 | CC(C)Cn1c(N)c(C(=O)NCc2cccs2)c2nc3ccccc3nc21 |  | 7.08 µM (active)
3 | CC1(C(=O)NCc2ccc3c(c2)OCO3)CCN1CCc1ccccc1 (stereo not given) | -0.799% | 
4 | Cc1nn(CC(=O)NCC2CCCO2)c(=O)c2cc3ccccc3n12 (stereo not given) | 3.78% | 
5 | CC(CCCc1ccccc1)NC(=O)c1nn(-c2ccc(Cl)cc2)nc1CO (stereo not given) |  | 31.6 µM (active)
6 | COc1cccc(-c2cnc3c(NC(C)=O)cc(-c4cc(F)ccc4OC)cn23)c1 | -4.6% | 
7 | C=CCOc1ccccc1CNn1c(C)n[nH]c1=S | -5.37% | 
8 | COCc1cccc(-c2csc(C(O)c3ccc(F)cc3)n2)c1 (stereo not given) | -7.81% | 
9 | Cc1cc(OC(C)C(=O)NC2CC(C)(C)NC(C)(C)C2)c2c(C)cc(=O)oc2c1 (stereo not given) | 3.98% | 
10 | CC(C)NC(=O)C1(C)CCCCN1Cc1cccc(C(F)(F)F)c1 (stereo not given) | 1.93% | 
11 | Cc1cc(Br)cn2c(Cc3cccc(F)c3)c(-c3cccc(Br)c3)nc12 | -2.7% | 
12 | COc1ccc(C2Nc3ccccc3C(=O)N2c2ccc(F)cc2)cc1Cn1nnc2ccccc21 (stereo not given) | 1.26% | 
13 | C#CC(C)(C)NC(=O)c1cnc(-c2ccccc2)nc1-c1ccccc1 | -0.381% | 
14 | CCc1nc2ccc(C(=O)NCc3ccc(OC)cc3)cn2c1N(CC)Cc1cccc(Br)c1 | -26.8% | 
15 | COCC(C)NC(=O)c1ccc(Cl)c(Cl)c1 (stereo not given) |  | 14.1 µM (active)
16 | COC(=O)c1c(C)cc(O)c(C)c1O | -3.9% | 
17 | CCC1(CC)Cc2ccccc2-c2nc(CCl)[nH]c(=O)c21 | -8.14% | 
18 | Cc1ccc(-c2nc(=N)sn2Cc2ccccc2)cc1 | -3.16% | 
19 | COc1ccc(C(C#N)=C2C=CC(=NO)c3ccccc32)cc1 | 1.66% | 
20 | Cc1ccc(C(=O)OC(C)CN2CCOCC2)cc1 (stereo not given) |  | 39.8 µM (active)
21 | CN(C)C1CN(Cc2cn(Cc3ccccc3)nn2)S(=O)(=O)C1 (stereo not given) | 1.81% | 
22 | Brc1cccc[n+]1Cc1cccc(C[n+]2ccccc2Br)c1 | -6.97% | 
23 | CC(C(=O)O)N1C(=O)c2cccc3cccc1c23 (stereo not given) | -2.92% | 
24 | OCCc1ccc(NCCc2ccco2)cc1 | -2.59% | 
25 | Cc1cc(=O)[nH]c(SCc2cc(Cl)ccc2OC(F)F)n1 | -0.513% | 
26 | Cc1cc(OCC(=O)Nc2nccs2)c2c(C)c(C)c(=O)oc2c1 |  | 31.6 µM (active)
27 | COc1ccc(C(=O)Nc2c(Cl)cc(Cl)cc2C(=O)N2CCC(C)CC2)cc1 |  | 15.8 µM (active)

Row | SMILES | activity change, negative = active | Potency
28 | CCN1C(=O)[C@H]2[C@@H](c3ccc(-c4ccc(F)cc4)cc3)N[C@@](Cc3ccccc3)(C(=O)OC)[C@H]2C1=O | -23.2% | 
29 | CC1(C(=O)NCc2ccco2)Cc2c(-c3ccc4c(c3)OCO4)ccnc2O1 (stereo not given) | 4.97% | 
30 | CCc1nnc(NC(=O)CCN(c2ccc(C)cc2)S(=O)(=O)c2ccccc2)s1 | -1.33% | 
31 | Fc1cc(F)c2nc(Nc3nc4c(F)cccc4s3)sc2c1 |  | 3.55 µM (active)
32 | Cc1cccc(C)c1NC(=O)C(c1cccc(F)c1)N1CCN(C)CC1 (stereo not given) | -0.808% | 
33 | COc1ccccc1-c1cc2nc(NCc3cccc(Cl)c3)ccn2n1 | 4.4% | 
34 | Cc1ccc(NC(=O)Nc2nnc(-c3ccncc3)s2)cc1 | -17.4% | 
35 | O=C(NCc1ccccc1Cl)c1csc([C@@H]2O[C@H](CO)[C@@H](O)[C@H]2O)n1 | 0.242% | 
36 | O=C(CN1C(=O)c2cccc3cccc(c23)C1=O)N1CCCCC1 |  | 14.1 µM (active)
37 | Cc1csc[n+]1CCC1CCCCC1 | -0.672% | 
38 | O=C1NC[C@H](Cc2ccc(O)cc2)N(C[C@@H]2CCCN2C[C@H](Cc2ccccc2)N2C[C@H](Cc3ccccc3)N(CC3CCCCC3)C(=O)C2=O)C1=O | -3.68% | 
39 | CCc1nc2c(OCCOc3ccccc3)cccn2c1N(C)C(=O)c1ccc(OC)cc1 | -0.66% | 
40 | O=C(NCCCc1ccccc1)c1ccc2c(c1)sc1nc(-c3ccc(F)cc3)cn12 | 4.44% | 
41 | Cc1cc(Cl)ccc1C(=O)C1CCCN(C(=O)c2ccc3c(c2)OCO3)C1 (stereo not given) | -3.31% | 
42 | CC(=O)Nc1cccc(-c2cc(NC(C)=O)c3ncc(-c4ccccc4)n3c2)c1 | 5.02% | 
43 | COc1ccc(CCNC(=O)CSc2nc(C)nc3c2oc2ccccc23)cc1OC | 1.33% | 
44 | CC(C)C(C)NC(=O)COc1ncnc2ccccc12 (stereo not given) |  | 11.2 µM (active)
45 | O=C(Nc1ccc2nc(SCC(=O)N3CCCc4ccccc43)sc2c1)c1ccc(F)cc1 |  | 28.2 µM (active)
46 | O=C1CC(c2ccccc2)CC2=C1C(c1ccco1)n1nc(C(F)(F)F)nc1N2 (stereo not given) | 4.45% | 
47 | CCCCOCCCNC(=O)C[C@@H]1C[C@@]2(C(=O)OCC)CCCC=C2N(CCC2=CCCCC2)C1=O | -2.99% | 
48 | O=C(NCCCO)/C(=C\C=C\c1ccccc1)NC(=O)c1ccccc1Cl |  | 28.2 µM (active)
49 | COc1cccc(NC(=S)NCc2ccccn2)c1 | 1.22% | 
50 | COCCNc1nc(-n2nc(C)cc2C)nc2sc3c(c12)CCCC3 |  | 28.2 µM (active)
51 | O=C(c1ccc(C(F)(F)F)cc1)N1CCC(=O)N([C@H](COCc2ccccc2)Cc2ccccc2)CC1 | 1.19% | 
52 | CCn1nc(C(=O)NNS(=O)(=O)c2cc(/C=C/C(=O)O)cc(OC)c2OC)c2ccccc2c1=O |  | 5.62 µM (active)
53 | CCOC(=O)C1Cn2c(nc3c(c2=O)C(C)(CC)Cc2ccccc2-3)S1 (stereo not given) |  | 28.2 µM (active)
54 | O=C(Cn1c(=O)nc(-c2ccccc2)c2cc(Cl)ccc21)NCc1ccc(Cl)cc1 | 4.43% | 

Row | SMILES | activity change, negative = active | Potency
55 | CCCN(CCC)CCNC(=O)c1ccc2c(c1)NC(=O)C(CS(=O)(=O)Cc1cccc(Br)c1)N2 (stereo not given) |  | 2.82 µM (active)
56 | Cc1ccc(S(=O)(=O)N2CCC(=O)N([C@H](COCc3ccccc3)C(C)C)CC2)cc1 | 1.87% | 
57 | Cc1ccc([C@H]2N[C@]3(CCCN(CC4CCCCC4)C3=O)[C@H]3C(=O)N(Cc4ccccc4)C(=O)[C@@H]23)cc1 | 0.684% | 
58 | O=C(NCc1ccccc1)C(c1ccc(F)cc1)N1CCN(C(=O)C2CCCO2)CC1 (stereo not given) | -1.43% | 
59 | O=C(NNc1ncnc2c1cnn2-c1ccccc1)c1ccco1 | -1.68% | 
60 | COCCCNc1ccn2nc(-c3ccc(CC(C)C)cc3)cc2n1 | 4.13% | 
61 | Cc1ccc(S(=O)(=O)N2[C@@H](Cc3ccccc3)CO[C@H]2CC(=O)OCc2ccccc2)cc1 | -0.866% | 
62 | COc1ccc(OCCn2ccnc2C)cc1 |  | 3.16 µM (active)
63 | O=C(NC1CCCCCC1)C1CCN(C(=O)c2ccc(Cl)cc2)CC1 | 0.752% | 
64 | CC1CCCN(C(=O)c2cc(-c3ccco3)nc3ccccc23)C1 (stereo not given) | 3.78% | 
65 | COc1cccc(C(NC(C)=O)c2nc(-c3cnc4ccccc4c3)cs2)c1 (stereo not given) | -20.2% | 
66 | COc1ccc(C(=O)NCC2CCCO2)cc1S(=O)(=O)NCc1ccc(Cl)cc1 (stereo not given) | -4.36% | 
67 | O=C(c1cnn2c1NC(=C1CC1)C=C2C(F)F)N1CCc2ccccc2C1 | 0.979% | 
68 | Cc1nn(-c2ccccc2)c2c1C(c1ccc(F)cc1)C(C#N)=C(N)O2 (stereo not given) | -14.9% | 
69 | CC(C)(C)c1ccc(C(=O)C[N+]2(C)CCCc3ccccc32)cc1 (stereo not given) | 0.0913% | 
70 | CCc1ccc(OC2(C)CCN(CCOc3ccc(C)cc3)C2)cc1 (stereo not given) | -0.766% | 
71 | CCc1nc2c(OCc3cccc(OC)c3)cccn2c1N(C)C(=O)C(C)C | -4.33% | 
72 | COc1ccc2nc(SCc3ccccc3)nc(C)c2c1 | 0.798% | 
73 | CC(=O)NCCNC(=O)c1cc(-c2cccc3ccccc23)nc2ccccc12 | -5.07% | 
74 | CC(C)CN1CCC1(C)C(=O)Nc1ccc(OC(F)F)cc1 (stereo not given) | -0.236% | 
75 | Cc1ccccc1S(=O)(=O)NC(=O)C1(C)CCN1C(=O)C1(c2ccccc2)CCCC1 (stereo not given) | -0.858% | 
76 | O=C(c1cncc(Br)c1)N1CCN(c2ccc([N+](=O)[O-])cc2)CC1 |  | 28.2 µM (active)
77 | COC(=O)Cn1c2ccc(C)cc2c2nc(C)sc21 | 0.6% | 
78 | CC(C)c1cc(Cn2c3ccccc3c(=O)n2C(C)Cn2cc(C3CC3)nn2)on1 (stereo not given) | 4.78% | 
79 | O=C(COc1ccccc1Cl)N1N=C(c2cccs2)CC1c1ccco1 (stereo not given) | 4.14% | 
80 | OC(c1ccccc1)(c1ccccc1)C1CCN(CCCOc2ccccc2)CC1 | -0.0496% | 
81 | Cn1c(=NC(=O)c2cnccn2)sc2ccccc21 | -0.632% | 

Row | SMILES | activity change, negative = active | Potency
82 | COc1ccc(S(=O)(=O)N(C)C[C@H]2OCc3cnnn3CCCC(=O)N([C@H](C)CO)C[C@H]2C)cc1 | -2.95% | 
83 | CN1CCc2c(sc3c2c(NCc2ccco2)nc2nnnn23)C1 |  | 17.8 µM (active)
84 | CC1(C)Cc2c(sc(NC(=O)C(=O)N3CCOCC3)c2C#N)CO1 | -0.519% | 
85 | CS(=O)(=O)c1ccc(-c2nnc(NC(=O)c3ccc4c(c3)OCCO4)o2)cc1 | -16.1% | 
86 | CC(C)C(=O)Nc1ccc2c(c1)oc1ccccc12 | -15.9% | 
87 | CCC(=O)Nc1ccc2nc(SCC(=O)N3CCc4ccccc43)sc2c1 | 7.24% | 
88 | Cc1cc(=O)oc2cc(OCC3CC(c4ccccc4Cl)=NO3)ccc12 (stereo not given) |  | 28.2 µM (active)
89 | O=C(OCc1cn([C@H]2C[C@H](c3ccccc3)N(C(=O)c3cccs3)C[C@@H]2O)nn1)c1ccccc1 | 0.361% | 
90 | COc1cccc(CNC(=O)CSc2c3c(nc4cc(Cl)ccc24)CCCC3)c1 | -1.55% | 
91 | Cc1ccc2[nH]c(=O)c(COC(=O)c3ccccn3)cc2c1 | -5.33% | 
92 | CCOC(=O)[C@]12CCC=C1N(Cc1ccco1)C(=O)[C@H](CC(=O)NCc1cccc(C(F)(F)F)c1)C2 | -6.96% | 
93 | COc1cccc2c(=O)n(CC(=O)N3CCCCCC3)ccc12 | 4.01% | 
94 | Cc1ccc(NC(=O)Cn2sc3ccccc3c2=O)cc1 | -1.89% | 
95 | CCOC(=O)C1=CC[C@@H](c2ccncc2)N(S(=O)(=O)c2ccc(C)cc2)C1 | 0.521% | 
96 | CCCCn1c(N)c(N(CCC(C)C)C(=O)c2ccc(COc3ccccc3)o2)c(=O)[nH]c1=O | -5.35% | 
97 | CCOc1ccc(CCN2C(=S)N([C@@H](CC(C)C)CN3CCC[C@@H]3CN3C(=S)NC[C@@H]3Cc3ccc(O)cc3)C[C@@H]2CC(C)C)cc1 | -1.86% | 
98 | O=C1c2ccccc2C(=O)N1c1cccc2ccccc12 |  | 7.94 µM (active)
99 | COC(=O)Cc1ccc(OC2(C)CCN(Cc3ccc4c(c3)OCCO4)C2)cc1 (stereo not given) | -7.62% | 
100 | CCc1nc2ccc(C(=O)NC3CCN(Cc4ccccc4)CC3)cn2c1N(CC)CCOC | -1.6% | 
101 | CCSC1(SCC)N=C(N)C2(C#N)C(c3ccccc3)NC(C)=CC12C#N (stereo not given) |  | 15.8 µM (active)
102 | O=C(NNC(=O)C1CCN(c2ncccn2)CC1)c1ccccc1 | -19.4% | 
103 | CCOC(=O)c1[nH]c2ccc(C)cc2c1N=C(C)N(C)C | -18.6% | 
104 | OC(Cc1ccc2ccccc2n1)c1ccc(Cl)c(Cl)c1 (stereo not given) | -2.58% | 
105 | CCC(C)(C)NC(=O)C(c1ccc(O)cc1)N(C(=O)Cn1nnc2ccccc21)c1ccc(NC(C)=O)cc1 (stereo not given) | -0.392% | 
